Potency and affinity values are given separately. Inconclusive results are not listed.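 Rule for the calls: active = falling signal with fitted half-maximal potency no higher than twice the top valid tested dose; inconclusive = poor fit quality, or flat fit spanning -70% to -30%; inactive = potency over limit, rising signal, or flat fit inside 30%.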
test: Cryptococcus neoformans growth inhibition, dose response, Alamar Blue, cherry-picks (AID 686998); conditions: 24 h; series mostly up to 35 µM; activity change, negative = inhibition: at the top concentration

Activity change, negative = inhibition, inactive:
COc1cccc(S(=O)(=O)N(C)C[C@H]2OCc3cnnn3CCCC(=O)N([C@H](C)CO)C[C@H]2C)c1 -25.8%
COc1cccc(S(=O)(=O)Nc2ccc3c(c2)[C@H]2C[C@H](CC(=O)NCc4ccccc4F)O[C@@H](CO)[C@H]2O3)c1 19.4%
COCC(=O)NC[C@@H]1N[C@@H](CO)[C@H]1c1ccc(C2=CCCC2)cc1 -18.2%
CCC(C)(C(=O)Nc1cccc(C)c1)N1CCC1=O (centres undefined) -17.8% [at 60 µM]
Cc1ccc(NC(=O)[C@H](C)NC(=O)C2CCN(C(=O)[C@@H](N)C(C)C)CC2)cc1 -36.6%
CNC(=O)C[C@@H]1CC[C@@H]2[C@H](COc3ccc(NC(=O)c4cc(C)on4)cc3C(=O)N2C)O1 0.843%
Cc1cc(C)c(N2CCCC2C(=O)Nc2cccc(C(F)(F)F)c2)c(C)c1 (centres undefined) -0.105% [at 46 µM]
C/C=C/c1ccc([C@@H]2[C@@H](CO)N3CCCCN(C(=O)Nc4ccc(OC)cc4)C[C@H]23)cc1 51.5%
O=C(NCC[C@H]1CC[C@H](NS(=O)(=O)c2ccc(F)cc2)[C@@H](CO)O1)c1ccc2c(c1)OCO2 -16.6%
Cc1noc(C)c1NC(=O)N(C)C[C@@H]1Oc2ccc(NC(=O)NC(C)C)cc2CC(=O)N([C@H](C)CO)C[C@H]1C -43.2%
N#C[C@@H]1[C@@H](c2ccccc2)[C@@H](CO)N1C(=O)Cc1ccccc1 -5.94%
CN1[C@@H]2c3ccc(-c4cccnc4)c(=O)n3C[C@@H]2[C@@H](CO)[C@@H]1C(=O)N1CCc2ccccc2C1 -12.7%
CCCC(=O)Nc1ccc2c(c1)OC[C@@H](C)N(Cc1cncnc1)C[C@@H](C)[C@@H](OC)CN(C)C2=O 24.7%
C/C=C/c1ccc([C@@H]2[C@@H](CNC(=O)C3CC3)N(C(=O)CC)[C@H]2CO)cc1 0.874%
C[C@@H]1CN([C@@H](C)CO)C(=O)c2cccc(NC(=O)c3ccncc3)c2O[C@H]1CN(C)C(=O)Nc1ccccc1 -25%
CO[C@H]1CN(C)C(=O)c2ccc(NC(C)=O)cc2OC[C@H](C)N(C(=O)c2ccncc2)C[C@@H]1C -25.1%
COc1ccc(CN(C)C[C@H]2OCCCC[C@@H](C)Oc3ccc(NC(=O)c4ccccc4)cc3C(=O)N([C@H](C)CO)C[C@@H]2C)cc1 26.5%
Cc1cc(C)c(NC(=O)C2CCCCN2C)c(C)c1 (centres undefined) -44%
C[C@@H]1CN([C@@H](C)CO)C(=O)c2cccc(N(C)C)c2O[C@H]1CN(C)C(=O)Nc1ccc(C(F)(F)F)cc1 -31.6%
Cc1noc(C)c1S(=O)(=O)N(C)C[C@@H]1OCCCC[C@@H](C)Oc2ccc(NC(=O)CCCCCC(=O)Nc3ccccc3N)cc2C(=O)N([C@H](C)CO)C[C@@H]1C -14.5%
CCC(=O)N1[C@@H]2Cn3c(cccc3=O)[C@H]1[C@@H](C(=O)NCc1ccccc1)[C@@H]2CO -10.2%
CCS(=O)(=O)N1CCCCN2[C@H](CO)[C@@H](c3ccc(-c4ccc(C#N)cc4)cc3)[C@@H]2C1 1.7%
O=C(Cc1ccccc1)N[C@H]1C=C[C@@H](CC(=O)N2CCOCC2)O[C@H]1CO -32.1%
C[C@@H]1CN([C@H](C)CO)C(=O)c2cc(NC(=O)Nc3cccc4ccccc34)ccc2O[C@H]1CN(C)C(=O)Nc1ccc(C(F)(F)F)cc1 -6.66% [at 30 µM]
O=C(NC1CCCC1)N1CCCCN2[C@H](CO)[C@@H](c3ccc(-c4cncnc4)cc3)[C@H]2C1 61.5%
O=C(C[C@H]1C=C[C@H](NC(=O)C2CCC2)[C@@H](CO)O1)NC1CCC1 -28.6%
CC(C)(C)NC(=O)CSc1ncnc2c1cnn2-c1ccccc1 1.28%
COc1ccc(-c2cnc3c(c2)C(=O)N([C@@H](C)CO)C[C@@H](C)[C@@H](CN(C)S(C)(=O)=O)O3)cc1 6.26%
C/C=C/c1cnc2c(c1)C(=O)N([C@@H](C)CO)C[C@@H](C)[C@@H](CN(C)C(=O)C1CCCCC1)O2 -31.5%
C[C@@H]1CN([C@H](C)CO)C(=O)c2c(c3ccccc3n2C)-c2ccccc2CO[C@H]1CN(C)S(=O)(=O)c1cccs1 39.2%
Cc1cccc(C)c1NC(=O)C1NC(=O)CC1c1ccccc1 (centres undefined) -19.5% [at 56 µM]
CCC(=O)N1[C@@H]2Cn3c(ccc(C4=CCCCC4)c3=O)[C@H]1[C@@H](C(=O)N[C@H](C)c1ccccc1)[C@@H]2CO -8.05%
C/C=C/c1ccc2c(c1)O[C@H](CN(C)S(=O)(=O)c1ccccc1)[C@H](C)CN([C@@H](C)CO)S2(=O)=O -16.9%
COc1ccc(NC(=O)Nc2ccc3c(c2)C(=O)N([C@@H](C)CO)C[C@@H](C)[C@H](CN(C)C(=O)Cc2ccccc2)OCCCC[C@H](C)O3)cc1 2.44%
Cc1cccc(C)c1NC(=O)C(CCc1ccccc1)N1CCN(CCN(C)C)CC1 (centres undefined) 12.3%
Cc1cccc(C)c1NC(=O)C(C)N1CCCCC1 (centres undefined) 24.4%
Cc1noc(C)c1S(=O)(=O)Nc1ccc2c(c1)C(=O)N([C@@H](C)CO)C[C@H](C)[C@@H](CN(C)Cc1ccc3c(c1)OCO3)OCCCC[C@@H](C)O2 32.6%
CCCNC(=O)N1C[C@@H]2[C@H](c3ccccc31)[C@H](CO)N2Cc1ccc(OC)cc1 -21.6%
O=C(c1cccc(F)c1)N1C[C@@H]2[C@H](c3ccccc31)[C@H](CO)N2Cc1cocn1 -32.2%

From PubChem BioAssay
